Assay results published in PubChem BioAssay (NCI).
Where “and” joins values, the source holds several entries; their conditions need not be identical. Equal values may be shown once. About 79,000 compounds went through this panel and 15% of them were active in at least one assay; those are over-represented in the sample as a whole. Rule as the data show it: active = growth inhibition above about 70%; inactive = the rest.

Columns and labels:
[1] = NCI Yeast Anticancer Drug Screen. Data for the rad50 strain (AID 155);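 also: 0% = growth of vehicle-only cultures of the same strain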; conditions: S. cerevisiae rad50 strain growth inhibition; at 50.0 µM; hits give high values
Summary of the method: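 Genetically altered yeast (DNA repair pathway); compound treatment; growth inhibition vs vehicle ctrl.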

[2] = NCI Yeast Anticancer Drug Screen. Data for the mec2-1 strain (AID 157); conditions: S. cerevisiae mec2-1 strain, at 50.0 µM, hits give high values
Summary of the method: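 Cells of the genetically defined mec2-1 yeast strain are incubated with test compound. Inhibition of growth is calculated against vehicle-treated controls.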

[3] = NCI Yeast Anticancer Drug Screen. Data for the sgs1 mgt1 strain (AID 161);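 also: 0% = growth of cultures given vehicle only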; conditions: S. cerevisiae sgs1 mgt1 strain, at 50.0 µM, hits give high values
Summary of the method: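 Mutant yeast exposed to compound; growth scored against vehicle-only wells.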

[4] = NCI Yeast Anticancer Drug Screen. Data for the cln2 rad14 strain (AID 165);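 also: 0% = growth equal to vehicle treated cultures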; conditions: S. cerevisiae cln2 rad14 strain, at 50.0 µM, hits give high values
Summary of the method: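 The screen exposed genetically defined yeast (cln2 rad14) to test compounds and scored growth inhibition relative to vehicle-treated controls.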

[5] = NCI Yeast Anticancer Drug Screen. Data for the bub3 strain (AID 167); conditions: S. cerevisiae bub3 mutant strain, at 50.0 µM, hits give high values
Summary of the method: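 Yeast carrying a defined mutation is treated with each compound, and growth is compared with that of vehicle-exposed cells to give inhibition.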

[6] = NCI Yeast Anticancer Drug Screen. Data for the mlh1 rad18 strain (AID 175); conditions: S. cerevisiae mlh1 rad18 strain growth inhibition; at 50.0 µM; hits give high values
Summary of the method: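 Compound-treated yeast growth, normalised to vehicle controls. Strain bears defined DNA repair mutations.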

Measured: growth inhibition

O=[N+]([O-])c1ccc2[nH]c(=S)[nH]c(=S)c2c1
inactive: [1] -27.1% and 17.1% | [2] -49.4% and 35.7% | [3] 5.25% and 51% | [4] 7.7% and 36.5% | [5] -5.7% and -1.3% | [6] 12.2% and 16.4%

O=[N+]([O-])c1cc(S(=O)(=O)O)ccc1Cl
inactive: [1] -9.65% and 14.6% | [2] 3.25% and -1.15% | [3] -9.3% and -7.65% | [4] 9.2% and 12.7% | [5] 0.1% and 6.25% | [6] 15.2% and 14.8%

NNC(=O)NC(N)=O
inactive: [1] -48.6% and -20.2% | [2] -26.1% and -25.7% | [3] -27.2% and -9.95% | [4] -20.4% and -17.9% | [5] 1.2% and -27.1% | [6] -4.3% and -22.3%

COC(=O)C(CC(C)C)NC(=O)CN1C(=O)c2ccccc2C1=O (stereo unspecified)
inactive: [1] -12.9% and 9.2% | [2] -5.95% and 10.9% | [3] 6.75% and 4.6% | [4] 5.05% and 6.3% | [5] -10% and 7.3% | [6] -2.4% and 1.45%

CC(=O)C(C)(CCC#N)CCC#N
inactive: [1] -7.25% and 12.7% | [2] 12.1% and -9.2% | [3] -1.4% and -1% | [4] -3.95% and -36.5% | [5] 9.35% and -5.15% | [6] -12.1% and 27%

O=C(CC(=O)c1ccc(Cl)cc1)Cc1ccc2ccccc2n1
inactive: [1] 8.9% and 43.4% | [2] 29.4% and 38.6% | [3] 37.2% and 33.5% | [4] 45% and 39.2% | [5] 52.3% and 51% | [6] 45.3% and 10.2%

C[n+]1cccc2ccccc21
inactive: [1] -17.1% and -14% | [2] -11.8% and -2.1% | [3] -40.5% and -8.3% | [4] -10.7% and -59% | [5] 11.5% and 6.7% | [6] -11.6% and -4.15%

O=C1Nc2c(cc([N+](=O)[O-])cc2[N+](=O)[O-])C1=O
inactive: [1] -8.6% and 3.1% | [2] 7.6% and -0.75% | [3] -5.1% and 2.05% | [4] -0.05% and -12.1% | [5] -2.4% and 3.95% | [6] -1.1% and 2.6%

CSCCC(N)C(=O)NCC(=O)O (stereo unspecified)
inactive: [1] -13.8% and -37.5% | [2] -22.9% and -23.1% | [3] -10.8% and 1.4% | [4] 2.9% and -35.9% | [5] -16.1% and -12% | [6] -11.4% and -8.65%

O=C(O)/C=C(/Oc1ccc(Cl)cc1Cl)C(=O)O
inactive: [1] 5.8% and 19.7% | [2] -3.25% and 6.45% | [3] 6.35% and 9.85% | [4] -19.9% and 15.4% | [5] 17.9% | [6] 11.8% and 19.7%

CCOC(=O)c1ccc(N=[N+]([O-])c2ccc(C(=O)OCC)cc2)cc1
inactive: [1] -10.8% and -4.1% | [2] -4.95% and -4.3% | [3] 2.8% and -7.65% | [4] -6% and -3.25% | [5] -40.5% and -19.9% | [6] -13.4% and 19.8%

CC(=O)OCC(=O)c1ccc(-c2ccccc2)cc1
inactive: [1] 6.55% and 7.65% | [2] -14.8% and 4.5% | [3] 14.1% | [4] 8.35% and -22.8% | [5] 39.9% and 28.6% | [6] 18.8% and 23.9%

CCc1ccc(NCc2cc(OC)c(OC)c(OC)c2)cc1
inactive: [1] 22.8% and 3.85% | [2] -3.9% and -6.2% | [3] 25.9% and 33% | [4] -4.45% and -2.55% | [5] 40% and 38.9% | [6] -55.3% and -23.8%

COc1cc(C2c3cc4c(cc3C(OC(=O)c3ccc[n+](C)c3)C3COC(=O)C23)OCO4)cc(OC)c1OC (stereo unspecified)
inactive: [1] -16.2% and -3.1% | [2] -11.3% and 8.1% | [3] -11.3% and 2.3% | [4] -17.5% and -1.65% | [5] 13.1% and 41.8% | [6] 5.45% and 9.45%

O=C(CCc1ccccc1)CCc1ccccc1
inactive: [1] -28.6% and 33.6% | [2] -4.3% and 4.85% | [3] 28.8% and 7.55% | [4] -30.9% and 27.6% | [5] 0.55% and 35.2% | [6] -20.4% and 26.6%

CCOC(=O)C(N)CS (stereo unspecified)
inactive: [1] -1.35% and -31.1% | [2] -22.8% and -66.1% | [3] -2.5% and -6.05% | [4] -26.9% and 7.05% | [5] -28.3% and -30.7% | [6] 4.95% and -27.9%

O=[N+]([O-])c1ccc(Cc2ccccc2)cc1
inactive: [1] -2.8% and -37.1% | [2] -32.1% and -23.9% | [3] 7.7% and -11.6% | [4] 3.2% and -9.15% | [5] 13.8% and -11.9% | [6] -30.9% and -14.7%

COC1OC2COC(C)(C)OC2C1NS(=O)(=O)Cc1ccccc1 (stereo unspecified)
inactive: [1] 2.8% and 0.75% | [2] -6.85% and -9.65% | [3] -2.1% and -4.05% | [4] -32.6% and -34.1% | [5] -3.45% and -11.8% | [6] -14.1% and -6.35%

COC(=O)C(Cc1ccccc1)NC(=O)C(CNC(=O)OCc1ccccc1)C(=O)OCc1ccccc1 (stereo unspecified)
inactive: [1] 16.2% and -13.2% | [2] -5.6% and -6.65% | [3] -1.9% and -8.85% | [4] 0.65% and -3.55% | [5] -3.5% and -20.5% | [6] -11.1% and -10.2%

CC(=O)Nc1ccc(C=O)cc1
inactive: [1] 13.1% and 25.1% | [2] 3.5% and 19.1% | [3] 14.8% and 24.1% | [4] -18.1% and 8.75% | [5] -4.15% and -9.2% | [6] 4.9% and 28%

O=C(NS(=O)(=O)c1ccccc1)OCc1ccccc1
inactive: [1] 4.65% and -18.1% | [2] -11.8% and -4.35% | [3] -14.8% and -15.3% | [4] -22.2% and -31.8% | [5] 16.7% and 24.8% | [6] -6.1% and 6.1%
